# In PMC7862700, “An all-to-all approach to the identification of sequence-specific readers for epigenetic DNA modifications on cytosine”:
# Experiments:
# Assay in all cases: DAPPL (digital affinity profiling via proximity ligation, sequencing); 10 mM Tris-HCl pH 7.5, 50 mM NaCl, 1 mM DTT, 4% glycerol, room temperature, 30 min; GST-TFs on glutathione beads, 16-mer random dsDNA library, 0.1% formaldehyde crosslink after washing; high values mean tight binding
# FLI1 = molecular target: T1, FLI1 (Homo sapiens, UniProt Q01543 1-452); details: protein: recombinant; tags: N-terminal GST; dsDNA, one strand shown
# T1 sequence: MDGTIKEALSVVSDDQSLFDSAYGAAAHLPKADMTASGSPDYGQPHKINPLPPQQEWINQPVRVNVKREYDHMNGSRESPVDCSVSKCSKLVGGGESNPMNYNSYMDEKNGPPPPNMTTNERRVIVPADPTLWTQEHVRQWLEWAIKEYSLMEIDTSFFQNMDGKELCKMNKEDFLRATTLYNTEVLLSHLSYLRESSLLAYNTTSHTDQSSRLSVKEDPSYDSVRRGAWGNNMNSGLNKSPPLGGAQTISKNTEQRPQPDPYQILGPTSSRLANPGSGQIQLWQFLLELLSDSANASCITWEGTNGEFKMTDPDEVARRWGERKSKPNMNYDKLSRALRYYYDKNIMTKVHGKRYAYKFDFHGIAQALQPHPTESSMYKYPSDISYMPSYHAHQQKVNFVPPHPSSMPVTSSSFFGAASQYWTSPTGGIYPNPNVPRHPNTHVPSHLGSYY
# Outline: (§1)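 Human transcription factors were made in yeast as GST fusions, captured on glutathione beads and barcoded with DNA. With a tag-only sample included, the pool was incubated with 200 nmole of a random double-stranded 16-mer DNA library in Tris/NaCl/DTT/glycerol buffer at room temperature for 30 min, then crosslinked with 0.1% formaldehyde after washing, ligated by proximity, amplified and sequenced. For binding signal, each hexamer's read frequency for a factor is divided by its frequency for the tag-only sample.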
# ELK1 = molecular target: T2, ELK1 (Homo sapiens, UniProt P19419 1-428); details: protein: recombinant; tags: N-terminal GST; dsDNA, one strand shown
# T2 sequence: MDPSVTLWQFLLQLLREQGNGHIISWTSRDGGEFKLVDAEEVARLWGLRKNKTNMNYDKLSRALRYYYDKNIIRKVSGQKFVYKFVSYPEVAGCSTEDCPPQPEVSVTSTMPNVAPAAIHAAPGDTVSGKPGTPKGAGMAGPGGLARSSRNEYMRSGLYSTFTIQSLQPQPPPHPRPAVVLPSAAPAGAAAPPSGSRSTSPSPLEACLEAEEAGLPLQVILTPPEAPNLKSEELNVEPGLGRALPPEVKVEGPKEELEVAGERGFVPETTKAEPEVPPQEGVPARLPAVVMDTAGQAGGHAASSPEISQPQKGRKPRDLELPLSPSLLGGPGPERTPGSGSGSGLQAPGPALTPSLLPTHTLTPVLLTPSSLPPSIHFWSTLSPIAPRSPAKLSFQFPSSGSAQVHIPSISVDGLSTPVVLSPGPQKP
# Outline: as §1
# GABPA = molecular target: T3, GABPA (Homo sapiens, UniProt Q06546 1-454); details: protein: recombinant; tags: N-terminal GST; dsDNA, one strand shown
# T3 sequence: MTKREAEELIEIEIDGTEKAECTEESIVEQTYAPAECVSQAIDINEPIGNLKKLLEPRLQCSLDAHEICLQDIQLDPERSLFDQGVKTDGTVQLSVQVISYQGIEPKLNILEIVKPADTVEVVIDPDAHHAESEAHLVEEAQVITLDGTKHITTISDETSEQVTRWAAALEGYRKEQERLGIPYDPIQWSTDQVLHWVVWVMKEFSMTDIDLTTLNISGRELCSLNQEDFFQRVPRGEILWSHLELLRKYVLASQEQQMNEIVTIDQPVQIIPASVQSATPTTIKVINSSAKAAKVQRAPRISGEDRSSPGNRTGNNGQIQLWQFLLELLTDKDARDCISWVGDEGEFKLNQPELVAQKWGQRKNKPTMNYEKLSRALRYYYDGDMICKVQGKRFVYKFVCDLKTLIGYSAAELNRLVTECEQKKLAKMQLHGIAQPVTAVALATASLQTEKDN
# Outline: as §1
# ERG = molecular target: T4, ERG (Homo sapiens, UniProt P11308 1-479); details: protein: recombinant; tags: N-terminal GST; dsDNA, one strand shown
# T4 sequence: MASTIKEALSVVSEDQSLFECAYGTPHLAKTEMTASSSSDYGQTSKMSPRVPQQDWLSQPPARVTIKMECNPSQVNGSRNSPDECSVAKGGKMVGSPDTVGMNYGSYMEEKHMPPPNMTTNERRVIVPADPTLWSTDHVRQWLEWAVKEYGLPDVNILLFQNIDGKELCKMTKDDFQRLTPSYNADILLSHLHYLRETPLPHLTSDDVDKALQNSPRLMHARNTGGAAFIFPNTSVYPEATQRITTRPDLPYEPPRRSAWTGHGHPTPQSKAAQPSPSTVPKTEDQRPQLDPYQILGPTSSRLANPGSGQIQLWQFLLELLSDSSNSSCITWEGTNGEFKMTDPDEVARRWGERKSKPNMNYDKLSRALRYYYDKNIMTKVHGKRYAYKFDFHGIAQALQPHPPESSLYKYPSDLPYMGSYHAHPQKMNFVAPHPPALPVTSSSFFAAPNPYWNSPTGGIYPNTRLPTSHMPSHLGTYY
# Outline: as §1
# ELF1 = ELF1 (Homo sapiens, UniProt P32519 1-619); details: protein: recombinant; tags: N-terminal GST; dsDNA, one strand shown
# Chain of ELF1 (P32519 whole entry): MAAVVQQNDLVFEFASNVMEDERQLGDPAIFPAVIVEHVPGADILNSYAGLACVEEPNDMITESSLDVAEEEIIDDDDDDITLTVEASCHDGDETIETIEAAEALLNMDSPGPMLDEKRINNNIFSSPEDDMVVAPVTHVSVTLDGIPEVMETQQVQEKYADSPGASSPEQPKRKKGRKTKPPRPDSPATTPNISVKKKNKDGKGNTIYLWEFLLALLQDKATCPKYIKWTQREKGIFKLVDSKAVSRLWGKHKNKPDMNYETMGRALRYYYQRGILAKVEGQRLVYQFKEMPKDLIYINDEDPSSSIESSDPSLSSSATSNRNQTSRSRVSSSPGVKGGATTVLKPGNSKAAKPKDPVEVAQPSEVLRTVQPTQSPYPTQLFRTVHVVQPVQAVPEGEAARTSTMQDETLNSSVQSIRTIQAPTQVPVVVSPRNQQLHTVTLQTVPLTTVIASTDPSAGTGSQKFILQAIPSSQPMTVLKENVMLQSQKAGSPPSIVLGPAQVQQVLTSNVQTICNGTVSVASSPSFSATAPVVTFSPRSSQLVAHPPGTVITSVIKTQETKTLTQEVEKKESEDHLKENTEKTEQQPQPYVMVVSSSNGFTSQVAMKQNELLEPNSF
# Outline: as §1
# EHF = molecular target: T5, EHF (Homo sapiens, UniProt Q9NZC4 1-300); details: protein: recombinant; tags: N-terminal GST; dsDNA, one strand shown
# T5 sequence: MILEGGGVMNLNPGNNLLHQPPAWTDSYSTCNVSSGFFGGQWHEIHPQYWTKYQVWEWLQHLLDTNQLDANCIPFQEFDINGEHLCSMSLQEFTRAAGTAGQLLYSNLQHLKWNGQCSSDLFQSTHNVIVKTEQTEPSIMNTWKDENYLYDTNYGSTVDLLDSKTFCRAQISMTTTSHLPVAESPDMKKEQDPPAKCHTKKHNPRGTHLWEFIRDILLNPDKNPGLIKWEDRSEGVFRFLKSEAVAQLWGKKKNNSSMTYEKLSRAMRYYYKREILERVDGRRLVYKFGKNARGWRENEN
# Outline: as §1
# SPI1 = SPI1 (Homo sapiens, UniProt P17947 1-270); details: protein: recombinant; tags: N-terminal GST; dsDNA, one strand shown
# Outline: as §1
# SPIB = SPIB (Homo sapiens, UniProt Q01892 1-262); details: protein: recombinant; tags: N-terminal GST; dsDNA, one strand shown
# Chain of SPIB (Q01892 whole entry): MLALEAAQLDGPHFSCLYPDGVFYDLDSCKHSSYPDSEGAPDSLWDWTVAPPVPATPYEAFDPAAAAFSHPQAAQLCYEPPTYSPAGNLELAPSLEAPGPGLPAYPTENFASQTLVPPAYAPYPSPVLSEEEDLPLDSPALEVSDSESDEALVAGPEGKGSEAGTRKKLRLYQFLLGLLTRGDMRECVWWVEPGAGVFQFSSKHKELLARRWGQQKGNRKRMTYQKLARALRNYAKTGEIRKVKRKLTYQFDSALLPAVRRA
# Outline: as §1
# ELK3 = molecular target: T6, ELK3 (Homo sapiens, UniProt P41970 1-407); details: protein: recombinant; tags: N-terminal GST; dsDNA, one strand shown
# T6 sequence: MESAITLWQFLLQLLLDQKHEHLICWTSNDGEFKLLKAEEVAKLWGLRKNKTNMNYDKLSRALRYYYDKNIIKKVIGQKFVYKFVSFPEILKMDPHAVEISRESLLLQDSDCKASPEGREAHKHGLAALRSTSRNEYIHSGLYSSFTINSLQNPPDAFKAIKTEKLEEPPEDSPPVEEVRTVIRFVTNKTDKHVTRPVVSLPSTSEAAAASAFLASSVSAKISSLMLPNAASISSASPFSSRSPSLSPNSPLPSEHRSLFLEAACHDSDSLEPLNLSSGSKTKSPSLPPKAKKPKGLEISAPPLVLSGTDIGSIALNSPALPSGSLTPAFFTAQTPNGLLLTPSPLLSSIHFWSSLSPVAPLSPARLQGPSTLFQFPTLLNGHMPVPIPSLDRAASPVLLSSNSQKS
# Outline: as §1
# FEV = molecular target: T7, FEV (Homo sapiens, UniProt Q99581 1-238); details: protein: recombinant; tags: N-terminal GST; dsDNA, one strand shown
# T7 sequence: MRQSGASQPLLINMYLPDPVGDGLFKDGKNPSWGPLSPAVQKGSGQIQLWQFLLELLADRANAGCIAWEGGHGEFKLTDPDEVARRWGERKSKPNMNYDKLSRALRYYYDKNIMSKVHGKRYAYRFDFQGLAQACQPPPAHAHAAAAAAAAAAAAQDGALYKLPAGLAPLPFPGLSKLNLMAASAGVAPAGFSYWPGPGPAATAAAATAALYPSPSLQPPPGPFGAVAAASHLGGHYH
# Outline: as §1
# ETV5 = ETV5 (Homo sapiens, UniProt P41161 1-510); details: protein: recombinant; tags: N-terminal GST; dsDNA, one strand shown
# Chain of ETV5 (P41161 whole entry): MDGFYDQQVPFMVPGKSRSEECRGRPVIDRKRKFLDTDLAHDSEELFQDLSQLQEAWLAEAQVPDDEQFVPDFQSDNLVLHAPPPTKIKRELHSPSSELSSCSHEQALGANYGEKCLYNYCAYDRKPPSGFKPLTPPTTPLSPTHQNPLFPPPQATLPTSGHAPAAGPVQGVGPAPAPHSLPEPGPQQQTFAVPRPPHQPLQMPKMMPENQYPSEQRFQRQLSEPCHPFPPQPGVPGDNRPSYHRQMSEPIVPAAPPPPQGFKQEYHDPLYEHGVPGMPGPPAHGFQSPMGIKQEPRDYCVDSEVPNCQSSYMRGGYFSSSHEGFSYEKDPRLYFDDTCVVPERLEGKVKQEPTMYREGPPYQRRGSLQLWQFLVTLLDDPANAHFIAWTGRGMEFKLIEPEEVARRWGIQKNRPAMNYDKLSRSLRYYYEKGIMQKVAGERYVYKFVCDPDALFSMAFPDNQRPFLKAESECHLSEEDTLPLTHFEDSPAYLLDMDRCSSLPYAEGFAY
# Outline: as §1
# HSF1 = HSF1 (Homo sapiens, UniProt Q00613 1-529); details: protein: recombinant; tags: N-terminal GST; chain copies: 3; dsDNA, one strand shown
# Chain of HSF1 (Q00613 whole entry): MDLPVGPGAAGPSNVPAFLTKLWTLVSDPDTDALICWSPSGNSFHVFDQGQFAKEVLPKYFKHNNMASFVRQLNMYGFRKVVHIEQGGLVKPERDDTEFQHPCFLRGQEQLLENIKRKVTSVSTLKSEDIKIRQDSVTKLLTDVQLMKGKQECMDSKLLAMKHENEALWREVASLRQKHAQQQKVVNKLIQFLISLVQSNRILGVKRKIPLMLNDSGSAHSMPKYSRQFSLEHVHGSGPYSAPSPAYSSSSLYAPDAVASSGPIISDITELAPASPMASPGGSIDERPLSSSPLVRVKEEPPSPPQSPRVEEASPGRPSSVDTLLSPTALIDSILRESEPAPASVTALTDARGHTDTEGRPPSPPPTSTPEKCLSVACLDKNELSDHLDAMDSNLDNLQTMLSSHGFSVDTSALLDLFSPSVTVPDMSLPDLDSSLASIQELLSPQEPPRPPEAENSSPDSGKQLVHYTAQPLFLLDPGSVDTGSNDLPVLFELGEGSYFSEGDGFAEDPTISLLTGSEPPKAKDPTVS
# Outline: as §1
# SPIC = molecular target: T8, SPIC (Homo sapiens, UniProt Q8N5J4 1-248); details: protein: recombinant; tags: N-terminal GST; dsDNA, one strand shown
# T8 sequence: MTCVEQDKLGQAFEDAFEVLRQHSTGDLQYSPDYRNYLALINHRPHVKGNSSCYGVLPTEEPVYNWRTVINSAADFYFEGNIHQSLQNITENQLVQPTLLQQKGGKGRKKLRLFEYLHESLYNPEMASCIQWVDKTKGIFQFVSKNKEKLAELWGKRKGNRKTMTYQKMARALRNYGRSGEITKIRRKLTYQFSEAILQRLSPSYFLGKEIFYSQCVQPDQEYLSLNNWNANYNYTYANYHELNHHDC
# Outline: as §1
# ELF4 = ELF4 (Homo sapiens, UniProt Q99607 1-663); details: protein: recombinant; tags: N-terminal GST; dsDNA, one strand shown
# Chain of ELF4 (Q99607 whole entry): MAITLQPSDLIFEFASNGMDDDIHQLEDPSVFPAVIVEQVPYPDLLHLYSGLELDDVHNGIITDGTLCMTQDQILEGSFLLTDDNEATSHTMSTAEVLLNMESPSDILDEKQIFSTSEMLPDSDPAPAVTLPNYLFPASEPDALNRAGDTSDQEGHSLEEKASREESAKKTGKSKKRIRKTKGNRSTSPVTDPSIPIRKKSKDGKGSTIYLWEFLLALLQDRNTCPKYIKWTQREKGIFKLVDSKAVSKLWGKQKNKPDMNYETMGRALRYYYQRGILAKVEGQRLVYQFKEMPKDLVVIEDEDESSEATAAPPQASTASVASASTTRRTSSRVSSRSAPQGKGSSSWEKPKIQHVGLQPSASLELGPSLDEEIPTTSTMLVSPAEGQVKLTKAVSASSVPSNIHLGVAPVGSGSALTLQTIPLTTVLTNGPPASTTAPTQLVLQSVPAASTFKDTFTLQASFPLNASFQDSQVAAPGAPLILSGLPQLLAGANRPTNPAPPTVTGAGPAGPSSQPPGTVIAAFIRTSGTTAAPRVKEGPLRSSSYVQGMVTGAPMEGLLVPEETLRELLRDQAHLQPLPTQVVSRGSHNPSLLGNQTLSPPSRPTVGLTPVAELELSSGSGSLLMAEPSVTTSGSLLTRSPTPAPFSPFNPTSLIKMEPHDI
# Outline: as §1
# ELK4 = molecular target: T9, ELK4 (Homo sapiens, UniProt P28324-2 1-405); details: protein: recombinant; tags: N-terminal GST; dsDNA, one strand shown
# T9 sequence: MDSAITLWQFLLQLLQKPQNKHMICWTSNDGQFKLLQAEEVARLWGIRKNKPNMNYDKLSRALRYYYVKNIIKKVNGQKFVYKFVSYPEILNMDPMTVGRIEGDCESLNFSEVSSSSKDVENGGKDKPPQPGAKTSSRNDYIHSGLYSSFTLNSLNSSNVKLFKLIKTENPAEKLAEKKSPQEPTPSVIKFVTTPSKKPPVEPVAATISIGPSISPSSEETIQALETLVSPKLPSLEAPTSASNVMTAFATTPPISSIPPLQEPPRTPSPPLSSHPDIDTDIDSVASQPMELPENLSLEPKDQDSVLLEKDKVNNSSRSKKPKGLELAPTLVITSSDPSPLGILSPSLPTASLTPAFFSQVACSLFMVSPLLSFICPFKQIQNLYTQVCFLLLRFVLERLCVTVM
# Outline: as §1
# ETV2 = molecular target: T10, ETV2 (Homo sapiens, UniProt O00321 1-342); details: protein: recombinant; tags: N-terminal GST; dsDNA, one strand shown
# T10 sequence: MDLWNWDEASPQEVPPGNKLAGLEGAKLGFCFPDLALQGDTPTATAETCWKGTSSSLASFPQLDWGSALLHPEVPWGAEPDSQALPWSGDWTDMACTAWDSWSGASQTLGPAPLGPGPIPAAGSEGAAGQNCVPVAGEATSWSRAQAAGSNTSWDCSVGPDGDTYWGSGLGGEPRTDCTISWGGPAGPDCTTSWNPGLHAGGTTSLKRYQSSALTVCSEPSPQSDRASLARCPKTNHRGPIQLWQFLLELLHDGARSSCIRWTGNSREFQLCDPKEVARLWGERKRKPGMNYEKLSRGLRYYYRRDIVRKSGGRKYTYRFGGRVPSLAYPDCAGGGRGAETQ
# Outline: as §1
# ELF3 = molecular target: T11, ELF3 (Homo sapiens, UniProt P78545 1-371); details: protein: recombinant; tags: N-terminal GST; dsDNA, one strand shown
# T11 sequence: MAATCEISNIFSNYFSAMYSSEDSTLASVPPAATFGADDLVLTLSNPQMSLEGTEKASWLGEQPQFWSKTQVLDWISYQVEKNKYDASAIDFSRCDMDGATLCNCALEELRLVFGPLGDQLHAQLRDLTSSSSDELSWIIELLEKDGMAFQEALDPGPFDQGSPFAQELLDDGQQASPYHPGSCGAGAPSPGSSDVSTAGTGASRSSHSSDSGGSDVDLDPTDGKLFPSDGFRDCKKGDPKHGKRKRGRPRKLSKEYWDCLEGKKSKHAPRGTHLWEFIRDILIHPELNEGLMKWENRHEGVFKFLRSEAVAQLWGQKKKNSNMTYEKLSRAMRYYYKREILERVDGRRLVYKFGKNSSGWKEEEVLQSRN
# Outline: as §1
# CRX = CRX (Homo sapiens, UniProt O43186 1-299); details: protein: recombinant; tags: N-terminal GST; dsDNA, one strand shown
# Chain of CRX (O43186 whole entry): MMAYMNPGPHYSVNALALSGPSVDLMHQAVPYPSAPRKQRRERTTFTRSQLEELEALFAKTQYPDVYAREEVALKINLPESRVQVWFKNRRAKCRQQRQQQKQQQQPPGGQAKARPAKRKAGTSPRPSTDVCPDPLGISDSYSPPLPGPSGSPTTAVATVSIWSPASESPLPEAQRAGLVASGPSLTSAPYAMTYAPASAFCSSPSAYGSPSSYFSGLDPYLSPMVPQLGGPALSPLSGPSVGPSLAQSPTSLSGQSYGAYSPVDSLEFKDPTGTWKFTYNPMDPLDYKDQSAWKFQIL
# Outline: as §1
# ETV1 = ETV1 (Homo sapiens, UniProt P50549 1-477); details: protein: recombinant; tags: N-terminal GST; dsDNA, one strand shown
# Chain of ETV1 (P50549 whole entry): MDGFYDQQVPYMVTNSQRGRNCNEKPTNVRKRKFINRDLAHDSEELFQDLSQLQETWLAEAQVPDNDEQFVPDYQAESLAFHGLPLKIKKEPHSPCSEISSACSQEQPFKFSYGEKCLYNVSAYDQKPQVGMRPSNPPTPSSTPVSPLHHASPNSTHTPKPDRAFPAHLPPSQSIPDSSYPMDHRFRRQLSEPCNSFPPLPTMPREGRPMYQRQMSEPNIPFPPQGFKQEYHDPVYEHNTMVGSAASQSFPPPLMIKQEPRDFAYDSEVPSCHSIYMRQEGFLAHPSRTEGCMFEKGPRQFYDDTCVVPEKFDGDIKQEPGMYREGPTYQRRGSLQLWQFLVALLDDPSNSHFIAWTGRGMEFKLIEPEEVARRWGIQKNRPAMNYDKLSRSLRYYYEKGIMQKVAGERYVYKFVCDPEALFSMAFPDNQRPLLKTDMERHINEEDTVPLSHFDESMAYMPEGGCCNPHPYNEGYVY
# Outline: as §1
sequence,measurement,setting,value
TTCTAT,binding signal,FLI1,"1.4 fold enrichment (6-mer frequency, TF over GST control)"
same,binding signal,ELK1,"1.49 fold enrichment (6-mer frequency, TF over GST control)"
same,binding signal,GABPA,"1.31 fold enrichment (6-mer frequency, TF over GST control)"
same,binding signal,ERG,"1.26 fold enrichment (6-mer frequency, TF over GST control)"
same,binding signal,ELF1,"1.46 fold enrichment (6-mer frequency, TF over GST control)"
same,binding signal,EHF,"1.42 fold enrichment (6-mer frequency, TF over GST control)"
same,binding signal,SPI1,"1.36 fold enrichment (6-mer frequency, TF over GST control)"
same,binding signal,SPIB,"1.41 fold enrichment (6-mer frequency, TF over GST control)"
same,binding signal,ELK3,"1.35 fold enrichment (6-mer frequency, TF over GST control)"
same,binding signal,FEV,"1.4 fold enrichment (6-mer frequency, TF over GST control)"
same,binding signal,ETV5,"1.43 fold enrichment (6-mer frequency, TF over GST control)"
same,binding signal,HSF1,"2.05 fold enrichment (6-mer frequency, TF over GST control)"
same,binding signal,SPIC,"1.44 fold enrichment (6-mer frequency, TF over GST control)"
same,binding signal,ELF4,"1.4 fold enrichment (6-mer frequency, TF over GST control)"
same,binding signal,ELK4,"1.52 fold enrichment (6-mer frequency, TF over GST control)"
same,binding signal,ETV2,"1.32 fold enrichment (6-mer frequency, TF over GST control)"
same,binding signal,ELF3,"1.28 fold enrichment (6-mer frequency, TF over GST control)"
same,binding signal,CRX,"1.67 fold enrichment (6-mer frequency, TF over GST control)"
same,binding signal,ETV1,"1.3 fold enrichment (6-mer frequency, TF over GST control)"
